The whole screen tested about 310,000 compounds, of which about 1,300 (0.42%) were called active. Shown is part of a subset that was picked to be rich in actives. Unmarked numbers belong to inactive results. Cut-off read from the data, not from the text of the source: active = inhibition above about 50%; inactive = the rest.
molecular target: Dual specificity tyrosine-phosphorylation-regulated kinase 1A (Rattus norvegicus) (UniProt Q63470); experiment: inhibition of Dyrk1A kinase activity – biochemical, single point, plate reader, primary screen (AID 504441); details: ADP-Glo luminescence, NFATc1 peptide, at 12.5 µM, active compounds read high;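 note: plate controls were vehicle with enzyme for no effect and no enzyme for full effect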

Row | SMILES | inhibition
1 | C=C(C)Cn1c(N2CCCC2)nc2c1c(=O)[nH]c(=O)n2C | -3.28%
2 | CC(=NNC(=S)N1CCCCCC1)c1ccccn1 | 0.973%
3 | O=c1c2ccccc2ncn1CCc1ccncc1 | 7.95%
4 | O=C1NCC(c2ccccc2)(c2ccccc2)C(=O)N1 | -4.54%
5 | COc1ccc(CCC(=O)Nc2ccc(Cl)c(S(=O)(=O)N3CCOCC3)c2)cc1OC | -1.66%
6 | O=C1/C(=C\c2ccc(O)cc2)CCC1CNc1ccc(Cl)cc1 (stereo not given) | 2.38%
7 | CC(=O)OCC1(O)CC23CCC4c5ccoc5CCC4(C)C2CCC1C3 (stereo not given) | 7.82%
8 | Oc1ccc(-c2csc(Nc3cccnc3)n2)cc1 | 53.9% (active)
9 | O=C1C(Cl)=C(Oc2ccccc2)C(=O)c2ccccc21 | 35.4%
10 | O=C(Nc1c(Br)cc2c(c1Br)Cc1cc([N+](=O)[O-])ccc1-2)C(Cl)Cl | -6.68%
11 | COc1ccc(Nc2nc(-c3cccnc3)nc3ccccc23)cn1 | 24.1%
12 | Cc1nc2ccccc2nc1N/N=C/c1ccc(O)cc1O | 9.74%
13 | O=C1C2C3C=CC(C3)C2C(=O)N1c1ncc([N+](=O)[O-])s1 (stereo not given) | -1.64%
14 | Nc1nonc1-n1nnc(C(=O)N/N=C/c2ccccc2O)c1CN1CCCC1 | 14.8%
15 | O=C(NCCc1ccccc1)C1CCN(S(=O)(=O)c2ccc(Br)s2)CC1 | 60.5% (active)
16 | CC(=O)Oc1ccc2c(c1)C(=O)c1ccccc1C2=O | 53.6% (active)
17 | COc1ccc(S(=O)(=O)N(C)C[C@@H]2Oc3ccc(NC(=O)Nc4c(C)noc4C)cc3C(=O)N([C@H](C)CO)C[C@@H]2C)cc1 | 1.82%
18 | COc1ccc2oc(N)c(C=O)c(=O)c2c1 | 59.5% (active)
19 | CC(C)Sc1nc(N)nc2c1ncn2C1OC(CO)C(O)C1O (stereo not given) | -4.63%
20 | CCN1CCC(O)(/C=C/c2ccc(C)cc2)C(C(=O)/C=C/c2ccc(C)cc2)C1 (stereo not given) | -5.12%
21 | CCN1C[C@@H]2[C@@H]3C(=O)N(Cc4ccccc4)C(=O)[C@@H]3[C@](C)(C1=O)N2C(=O)c1ccc(C(C)(C)C)cc1 | -5.8%
22 | CCc1ccc(/C=C2\SC(N3CCOCC3)=NC2=O)cc1 | 2.74%
23 | O=C1NCC(Nc2ccccc2)C(=O)N1 (stereo not given) | -0.332%
24 | O=C(Cc1ccc(Cl)cc1)c1ccccc1 | -1.54%
25 | COc1cc(/C=C/c2ccc(/C=C/c3cc(OC)c(OC)c(OC)c3)cc2)cc(OC)c1OC | -1.84%

From PubChem BioAssay AID504441 (Broad Institute, 2011)
